# An excerpt weighted towards active compounds, which were near 10% of everything screened.
# Mm-Cpn inhibitor: Inhibitors of TCP-1 ring complex (TRiC) of Methanococcus maripaludis (MmCpn): qHTS. purified Mm-Cpn ATPase, ADP Transcreener TR-FRET. AID 504842, 2011. Potency, µM (highest dose often 76.9 µM), inactives show at the highest dose activity, negative = inhibition, most hits filed as inhibitors. 330,000 tested, 0.031% active; also: potency is read from the fitted curve at half-maximal effect; nearly all actives have a fitted effect of over 80% in size
#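 ATPase turnover read by TR-FRET ADP competition (Eu cryptate antibody/ADP-d2, 665/590 nm): 10uM ATP final, 25nM Mm-CPN final, 30 min 37degC after 10-min compound preincubation, pH 7.4 Tris/KCl/MgCl2/DTT buffer.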
# G9a inh: qHTS Assay for Inhibitors of Histone Lysine Methyltransferase G9a. Potency, µM (series often up to 102 µM), for the others: at the highest dose activity, negative = inhibition, hits mostly inhibitors. 350,000 tested, 8.8% active. G9a H3K9 monomethylation, AlphaScreen, 2 h. Histone-lysine N-methyltransferase EHMT2 (Homo sapiens), Q96KQ7. AID 504332, 2011; also: potency is read from the fitted curve at half-maximal effect; nearly all actives have a fitted effect of over 75% in size
# Target sequence (Q96KQ7 913-1193 limits assumed): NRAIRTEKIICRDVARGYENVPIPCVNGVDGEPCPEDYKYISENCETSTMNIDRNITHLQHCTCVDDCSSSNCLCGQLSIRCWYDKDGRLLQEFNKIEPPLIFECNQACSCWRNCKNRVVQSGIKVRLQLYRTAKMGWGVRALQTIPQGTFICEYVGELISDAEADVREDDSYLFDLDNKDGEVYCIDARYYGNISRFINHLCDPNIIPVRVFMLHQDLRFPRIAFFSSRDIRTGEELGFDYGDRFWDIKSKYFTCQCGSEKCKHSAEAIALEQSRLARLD
#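 Step 1: enzyme (final 20 nM) with compound, 15 min RT. Step 2: substrate peptide 500 nM and SAM 20 uM, 2 h RT. Step 3: anti-H3K9me1 antibody and AlphaScreen beads, 10 min, then plate read.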
# Sfp inh: qHTS Assay for Inhibitors of Bacillus subtilis Sfp phosphopantetheinyl transferase (PPTase); 4'-phosphopantetheinyl transferase ffp (Bacillus subtilis), Q9F4F7; Biochemical Sfp PPTase activity, qHTS; Potency, µM, for the others: largest response in the series, negative = inhibition, hits mostly inhibitors; 310,000 tested, 3.5% active;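 also: the enzyme is Sfp with the accession as filed and its product quenches rhodamine fluorescence; potency is read from the fitted curve at half-maximal effect; 0% = enzyme reaction without inhibitor and -100% = no enzyme wells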
#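 Fluorescence-quenching assay with 15 nM Sfp, 5 uM rhodamine-CoA and 12.5 uM BHQ-2-labelled ybbR peptide in pH 7.6 Hepes/MgCl2 buffer. Enzyme was pre-incubated with compound for 15 min at room temperature. Rate was taken from the 30-min fluorescence change (525/598 nm).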
# VDR inhibitor: Inhibitors of the vitamin D receptor (VDR): qHTS; AID 504847, 2011; Potency, µM, without a hit: max response, negative = inhibition, usual class: inhibitors; Vitamin D3 receptor (Homo sapiens), P11473; VDR-SRC2-3 peptide fluorescence polarization, 2 h; 400,000 tested, 0.93% active; also: potency is read from the fitted curve at half-maximal effect
# Target sequence (P11473 whole entry, looked up): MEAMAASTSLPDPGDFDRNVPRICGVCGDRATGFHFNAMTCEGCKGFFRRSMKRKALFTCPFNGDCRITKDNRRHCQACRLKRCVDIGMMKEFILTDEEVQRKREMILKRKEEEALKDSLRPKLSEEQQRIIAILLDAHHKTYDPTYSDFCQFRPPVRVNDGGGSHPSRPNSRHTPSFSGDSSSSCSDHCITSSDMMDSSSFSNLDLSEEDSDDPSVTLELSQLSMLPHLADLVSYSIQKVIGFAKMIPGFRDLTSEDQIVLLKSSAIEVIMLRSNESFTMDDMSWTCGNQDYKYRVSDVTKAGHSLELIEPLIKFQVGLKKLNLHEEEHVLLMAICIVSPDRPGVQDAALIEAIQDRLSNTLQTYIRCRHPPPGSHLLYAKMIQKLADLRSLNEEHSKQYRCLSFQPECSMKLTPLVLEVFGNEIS
#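 Inhibition of the VDR/SRC2-3 peptide interaction is quantified by fluorescence polarization. Compounds (23 nl, pintool) incubate with the reagents for 2 hours at ambient room temperature.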
# PLK1 PBD block: qHTS for Inhibitors of PLK1-PDB (polo-like kinase 1 - polo-box domain): Primary Screen; 360,000 tested, 2.8% active; Serine/threonine-protein kinase PLK1 (Homo sapiens), P53350; Potency, µM, for the others: max response, negative = inhibition, actives largely listed as inhibitors; Plk1 PBD binding of FITC phosphopeptide, fluorescence polarization; also: potency is read from the fitted curve at half-maximal effect; series mostly up to about 57 µM; nearly all actives have a fitted effect of over 65% in size
# CCT chaperon mod: High-Throughput Screening for Modulators of Cytosolic Chaperonin Activity; purified chaperonin ATPase assay, HTRF ADP detection, 30 min; activity change, % (test concentration not listed), hits read low; 360,000 tested, 0.3% active; in the data active = activity change below about -30%
#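 TRiC (40 or 20 nM final, by batch activity) in 30 mM Tris pH 7.4, 100 mM KCl, 5 mM MgCl2, 1 mM DTT was treated with compound at 76 uM single dose, then 10 uM ATP, 30 min at 37 °C. ADP was read by HTRF Transcreener.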
# The depositor's hits bear a star; ? = inconclusive; nt = no result given; ! = not active in a repeat; [ ] = another dose, or the depositor's remark. Unless noted, calls follow the shape of the dose curve; as a rule, active = well fitted curve in the direction sought with a large enough effect; inconclusive = small, poorly fitted or top-dose-only effect, or another doubt; inactive = no such curve, though single readings can be large; an effect the other way counts as inactive or inconclusive. Unless noted, % is scaled to controls: 0 for no effect and ±100 for the full control effect.
SMILES,Mm-Cpn inhibitor,G9a inh,Sfp inh,VDR inhibitor,PLK1 PBD block,CCT chaperon mod
Cc1ccccc1Nc1c(-c2ccc(Br)cc2O)nc2sccn12,nt,?,nt,1%,nt,nt
Cc1cc(OC(=O)c2cccs2)c2c3c(c(=O)oc2c1)CCCC3,1%,37%[59 µM],13%,0%,-7%,-3
c1ccc(CCn2nnnc2CN2CCC(n3nnc4ccccc43)CC2)cc1,-2%,-6%,8%,-9%,-1%,1
CC(OC(=O)COc1ccc(Nc2ccccc2)cc1)C(=O)N(C)c1ccccc1 (configuration not stated),0%,40µM*,nt,-8%,-19%,1
CCOc1ccc(Nc2c(S(=O)(=O)c3ccc(C)cc3)cnc3ccc(F)cc23)cc1,nt,10µM*,nt,3%,nt,nt
COc1ccc2o/c(=N\O)c(C(=O)Nc3ccc(C)cc3)cc2c1,0%,50µM*,?,-13%,-17%,-1
CCN(CC)c1ccc(CN2CC=C(c3ccc(F)cc3)CC2)cc1,-1%,45µM*,5%,5%,-3%,-1
CC1=NN=C(c2ccc(N)cc2)c2cc3c(cc2C1)OCO3,-1%,7.5µM*!,-13%,-2%,-2%,0
Cc1ccc(CN(C)CCc2ccccn2)cc1,nt,13µM*,-10%,-10%,-5%,-1
CN1CC[C@@H]2CN3CCc4cccc(c43)[C@H]2C1,nt,nt,-9%,-22%,nt,nt
CN(C)c1ccc(/C=C2/C(=O)NC(=O)N(CCc3ccc(F)cc3)C2=O)cc1,-1%,?,-23%,?,6µM*,-1
CCCCC/C=C\C/C=C\C/C=C\C/C=C\CCCC(=O)NCc1ccoc1,nt,14µM*,22µM*,22µM*,nt,nt
O=c1[nH]c(=O)n(Cc2ccco2)c(O)c1C=NCc1cccs1,nt,-37%[59 µM],50µM*,-12%,-9%,0
CCOC(=O)[C@]12Cc3cc(C)ccc3[C@H]1N(Cc1ccccc1)C(=O)c1cc(OC)ccc12,nt,nt,nt,nt,?,-1
Oc1ccccc1-c1ccccc1,nt,21%[59 µM],13%,0%,nt,nt
Cc1cc(=O)oc2cc(OCC(=O)N3CCN(Cc4ccccc4)CC3)ccc12,0%,nt,nt,-15%,7%,2
CC(C)(C)c1o[nH]c(=O)c1C[C@H](N)C(=O)O,nt,nt,-3%,-2%,nt,nt
CN1C[C@H](C(=O)N[C@]2(C)O[C@@]3(O)[C@@H]4CCCN4C(=O)[C@H](Cc4ccccc4)N3C2=O)C=C2c3cccc4[nH]cc(c34)C[C@H]21,nt,13µM*,-17%,14µM*,nt,nt
S=c1[nH]nc(-c2ccn[nH]2)n1-c1ccccc1Cl,0%,3.2µM*,56µM*,2%,?,1
Nc1nc2c(s1)CCCCCCCCCC2,1%,45µM*,5%,-3%,-11%,1
CC(=O)CC(c1ccc(O)cc1)c1c(O)c2ccccc2oc1=O (configuration not stated),nt,nt,20%,-5%,nt,nt
CCOC(=O)[C@]12Cc3ccc(C)cc3[C@H]1N(C1CCCCC1)C(=O)c1ccccc12,nt,nt,nt,nt,3µM*,0
O=C1C=CC2C3C(=O)N(c4ccccc4)C(=O)C3C1N2Cc1ccccc1 (configuration not stated),nt,nt,nt,?,?,-3
COc1cccc(CCNCc2ccc(SC)cc2)c1,3%,3.2µM*,-19%,-13%,-7%,0
COC(=O)c1ccc(Cl)c(NC(=O)CN2CCN(Cc3ccccc3)CC2)c1,-3%,11µM*,4%,-11%,1%,-1
SMILES,Mm-Cpn inhibitor,G9a inh,Sfp inh,VDR inhibitor,PLK1 PBD block,CCT chaperon mod
O=C1NC(=O)N(Cc2ccccc2Cl)C(=O)/C1=C/c1cccs1,0%,11µM*,32µM*,?,1.2µM*,-1
COc1ccc(OCC(=O)N2CCN(CCc3ccncc3)CC2)cc1,nt,-11%[59 µM],nt,5%,nt,nt
CCC(C(N)=O)N1CCCC1=O (configuration not stated),nt,27%[59 µM],-1%,13%,nt,nt
Cc1ccc(CNCCc2ccc(F)cc2)s1,-9%,9%,6%,-8%,1%,0
Cc1c(Cl)cccc1NC(=O)CN1C(=O)C(C)N=C(c2ccccc2)c2ccccc21 (configuration not stated),nt,2%[59 µM],nt,3%,nt,nt
Cc1ccccc1-n1nc(C)c2c1NC(=O)CSC2c1ccc(N(C)C)cc1 (configuration not stated),nt,-34%[59 µM],nt,10%,nt,nt
CC(C)(O)C1C2OC(=O)C1[C@]1(O)C[C@H]3O[C@]34C(=O)O[C@H]2[C@]14C (some centres not stated) (tested in a mixture with another compound),nt,22%[12.7 µM],8%,-1%,nt,nt
CCC1CN2CCC1CC2C(Oc1cc2ccccc2c2ccccc12)c1ccnc2ccc(O)cc12 (configuration not stated),nt,nt,-20%,nt,nt,nt
CCCCC/C=C\C/C=C\C/C=C\C/C=C\CCCC(=O)N(Cc1ccc(O)c(Cl)c1)Cc1ccc(O)c(Cl)c1,nt,?,-5%,14µM*,nt,nt
CN1[C@H](CC(=O)c2ccccc2)CCC[C@H]1C[C@H](O)c1ccccc1,nt,nt,2%,8%,nt,nt
CN(N=O)c1cc(O)ccc1O,nt,0.6µM*,nt,45µM*,nt,nt
CCn1c(O)c(/C=N/NC(=O)c2ccncc2)c(=O)n(CC)c1=S,1%,-10%,79µM*,-5%,-4%,0
CCC1C2CC3C4N(C)c5ccccc5[C@]45CC(C2C5O)N3C1O (some centres not stated),nt,-3%[2.33 µM],10%,4%,nt,nt
CN1CCCC2(CCN(C(=O)Oc3ccccc3)CC2)C1,nt,9%[12.7 µM],5%,-1%,nt,nt
COc1ccc(C(CNC(=O)Cc2ccc(Cl)c(Cl)c2)N2CCCCC2)cc1 (configuration not stated),-4%,2%,4%,-13%,-3%,-3
Cn1c(O)c(/C=N/Nc2ccccc2)c(=O)n(C)c1=O,0%,4µM*,56µM*,-21%,-16%,-14
C[C@@H](C(=O)OC1C[C@H]2CC[C@@H](C1)N2C)c1ccc(Br)cc1 (some centres not stated),nt,nt,4%,9%,nt,nt
O=C(Oc1ccccc1)N1CCC[C@@]2(CCN(C(c3ccccc3)c3ccccc3)C2)C1,nt,8%[12.7 µM],1%,0%,nt,nt
Cn1c(O)c(C2=NN(C(=O)CCl)C(c3ccccc3)C2)c(=O)n(C)c1=O (configuration not stated),-1%,32µM*,-11%,-7%,-5%,-1
C[n+]1c2cc(N)ccc2cc2ccc(N)cc21,nt,?,-13%,25µM*!,0.67µM*,-5

# Screens as filed in PubChem.
